Measurements published in the supplement of paper PMC10981050.
“And” between values parts separate entries of the source, which are not always exact repeats. Identical values can stand only once. Counter-ions that a name gives are not always drawn.

Columns and labels:
Assay in all cases: cell viability relative to vehicle control; higher = less cytotoxic
Settings in all cases: 10 µM
K562 = system: K562
Method in brief: (§1)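 Screening covered the Selleck bioactive, kinase and epigenetic probe libraries, less identity-inconsistent compounds, on CRISPR-edited mutant clones and isogenic wild-type clones of four leukaemia lines. Cells, at 2000 per well in 50 µL medium, received a single 10 µM acoustically dispensed dose. After 48 h the supernatant was removed and CellTiter-Glo luminescence was read. Viability was analysed in Genedata Screener as percent of the on-plate vehicle control.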

MARIMO = system: MARIMO
Method in brief: as §1

MOLM14 = system: MOLM14
Method in brief: as §1

OCI-AML2 = system: OCI-AML2
Method in brief: as §1

Row | SMILES | cell viability (K562; SRSF2 genotype: SRSF2 P95H/wt) | cell viability (K562; SRSF2 genotype: SRSF2 wt/wt) [%] | cell viability (MARIMO; SRSF2 genotype: SRSF2 P95H/wt) [%] | cell viability (MARIMO; SRSF2 genotype: SRSF2 wt/wt) [%] | cell viability (MOLM14; SRSF2 genotype: SRSF2 P95H/wt) [%] | cell viability (MOLM14; SRSF2 genotype: SRSF2 wt/wt) [%] | cell viability (OCI-AML2; SRSF2 genotype: P95H/wt) [%] | cell viability (OCI-AML2; SRSF2 genotype: wt/wt) [%]
1 | CC(C)(C)[C@]1(O)CC2OC(=O)CC23C(=O)OC2OC(=O)[C@H](O)C231 (stereo not given in full) [Bilobalide] | 108% and 105% | 98 | 96.9 | 116 | 104 | 104 | 98.1 | 109
2 | C/C=C(\C)C(=O)N[C@@H](c1ccccc1)[C@@H](O)C(=O)O[C@H]1C[C@@]2(O)[C@@H](OC(=O)c3ccccc3)[C@@H]3[C@]4(OC(C)=O)CO[C@@H]4C[C@H](O)[C@@]3(C)C(=O)[C@H](OC(C)=O)C(=C1C)C2(C)C [Cephalomannine] | 22.2% and 39.2% | 31 | 7.43 | 5.47 | 9.27 | 2.7 | 7.08 | 10.9
3 | Cc1sc2c(c1C)C(c1ccc(Cl)cc1)=N[C@@H](CC(=O)Nc1ccc(O)cc1)c1nnc(C)n1-2 | 60.9% and 68.8% | 71.9 | 27.3 | 35.8 | 18 | 14.1 | 17.7 | 32.3
4 | COc1ccc(/C=C/c2cc(OC)cc(OC)c2)cc1 [3,4',5-Trimethoxy-trans-stilbene] | 26.9% and 46.4% | 39.7 | 47.5 | 35.7 | 15.3 | 6.3 | 38.2 | 36.4
5 | CCC(COC(=O)c1cc(OC)c(OC)c(OC)c1)(c1ccccc1)N(C)C (stereo not given) [Trimebutine maleate] | 99% and 90.6% | 98.2 | 87.9 | 90.3 | 88.9 | 98.2 | 89.9 | 97.4
6 | O=c1ccc2cc(O[C@@H]3O[C@H](CO)[C@@H](O)[C@H](O)[C@H]3O)c(O)cc2o1 [Aesculin (Esculin)] | 104% and 98.9% | 100 | 96.9 | 97.7 | 101 | 99.7 | 95.1 | 93.3
7 | c1cc2c(cc1[C@H]1OC[C@H]3[C@@H]1CO[C@H]3c1ccc3c(c1)OCO3)OCO2 [Asarinin] | 99.6% and 99.4% | 102 | 91.7 | 104 | 100 | 103 | 89.1 | 89.4
8 | C[N+]1(C)[C@@H]2C[C@@H](OC(=O)[C@H](CO)c3ccccc3)C[C@H]1[C@@H]1O[C@@H]12 [Methscopolamine (Pamine)] | 97.7% and 84.7% | 82.5 | 79.5 | 87.8 | 82.4 | 84.1 | 83.2 | 84.8
9 | CC1CCC2N(C1)CC1C3CC4C(CC(=O)C5CC(O)CCC54C)C3CCC1C2(C)O (stereo not given) [Peiminine] | 92.5% and 90.8% | 86.1 | 107 | 109 | 87 | 75.6 | 46.2 | 58.8
10 | COc1cc(C2OCC3C(c4cc(OC)c(OC5OC(CO)C(O)C(O)C5O)c(OC)c4)OCC23)cc(OC)c1OC1OC(CO)C(O)C(O)C1O (stereo not given) [Eleutheroside E] | 104% and 98.2% | 101 | 97.3 | 97.9 | 98.5 | 107 | 102 | 112
11 | O=C1CC[C@@]2(O)[C@H]3Cc4ccc(O)c5c4[C@@]2(CCN3CC2CC2)[C@H]1O5 [Naltrexone HCl] | 98.5% and 105% | 97.7 | 98.8 | 103 | 99.9 | 103 | 106 | 99.8
12 | CN1c2ccccc2C(NCCCCCCC(=O)O)c2ccc(Cl)cc2S1(=O)=O (stereo not given) [Tianeptine sodium] | 99.4% and 97.1% | 97.6 | 106 | 108 | 107 | 101 | 98.4 | 111
13 | Cc1c(N)nc(C(CC(N)=O)NCC(N)C(N)=O)nc1C(=O)NC(C(=O)NC(C)C(O)C(C)C(=O)NC(C(=O)NCCc1nc(-c2nc(C(=O)NCCC[S+](C)C)cs2)cs1)C(C)O)C(O[C@@H]1O[C@@H](CO)[C@@H](O)[C@H](O)[C@@H]1O[C@H]1O[C@H](CO)[C@@H](O)[C@H](OC(N)=O)[C@@H]1O)c1cnc[nH]1 (stereo not given in full) [Bleomycin sulfate] | 95.9% and 107% | 69.7 | 7.26 | 8.15 | 53.4 | 21.6 | 27 | 36.8
14 | C[C@]12CC[C@H]3[C@@H](CC[C@@]45O[C@@H]4C(O)=C(C#N)C[C@]35C)[C@@H]1CC[C@@H]2O [Trilostane] | 92.4% and 94.7% | 97.6 | 87.4 | 92.5 | 95.4 | 102 | 123 | 118
15 | CC(NC(C)(C)C)C(=O)c1cccc(Cl)c1 (stereo not given) [Amfebutamone (Bupropion) HCl] | 86.7% and 90.3% | 95.6 | 87.9 | 94.1 | 95.1 | 95.6 | 93.1 | 90.5
16 | CCCN1C[C@H](CSC)C[C@@H]2c3cccc4[nH]cc(c34)C[C@H]21 [Pergolide mesylate] | 86.1% and 87.8% | 89.7 | 91.7 | 103 | 69.6 | 83.5 | 84 | 93.1
17 | COc1ccc2c(c1)/C(=C/c1cnc[nH]1)C(=O)N2 | 91.8% and 96.2% | 88 | 33.7 | 39.8 | 22.1 | 3.31 | 15.4 | 24.6
18 | c1ccc2c(c1)[I+]c1ccccc1-2 [Diphenyleneiodonium chloride (DPI)] | 25.4% and 25.3% | 25 | 19.6 | 25.4 | 3.2 | 2.99 | 11.4 | 16.4

Row | SMILES | cell viability (K562; SRSF2 genotype: SRSF2 P95H/wt) | cell viability (K562; SRSF2 genotype: SRSF2 wt/wt) [%] | cell viability (MARIMO; SRSF2 genotype: SRSF2 P95H/wt) [%] | cell viability (MARIMO; SRSF2 genotype: SRSF2 wt/wt) [%] | cell viability (MOLM14; SRSF2 genotype: SRSF2 P95H/wt) [%] | cell viability (MOLM14; SRSF2 genotype: SRSF2 wt/wt) [%] | cell viability (OCI-AML2; SRSF2 genotype: P95H/wt) [%] | cell viability (OCI-AML2; SRSF2 genotype: wt/wt) [%]
19 | C[C@H]1CC[C@@H]2N(C1)C[C@H]1[C@@H]3C[C@H]4[C@@H](C[C@H](O)[C@H]5C[C@@H](O)CC[C@@]54C)[C@@H]3CC[C@@H]1[C@]2(C)O [Peimine] | 110% and 102% | 95.8 | 97.3 | 104 | 104 | 98.6 | 99.6 | 106
20 | CC(=O)O[C@@H]1[C@H]2[C@@H](OC(=O)Cc3ccccc3)[C@@H](C)C[C@]2(OC(C)=O)C(=O)/C(C)=C/[C@@H]2[C@H](CC[C@]13CO3)C2(C)C [Euphorbia factor L1] | 105% and 96.6% | 100 | 89.8 | 102 | 102 | 104 | 95.9 | 105
21 | CCCCC(C#N)(Cn1cncn1)c1ccc(Cl)cc1 (stereo not given) [Myclobutanil] | 105% and 99.5% | 100 | 97 | 109 | 93.9 | 108 | 92.3 | 98.1
22 | Cc1sc2c(c1C)C(c1ccc(Cl)cc1)=NC(CC(N)=O)c1nnc(C)n1-2 (stereo not given) | 65.2% and 63.5% | 69.8 | 30 | 36.7 | 20.1 | 20.3 | 15.3 | 29.4
23 | C=C[C@H]1CN2CC[C@]3(C(=O)Nc4ccccc43)[C@@H]2C[C@@H]1/C(=C\OC)C(=O)OC [Corynoxeine] | 92.3% and 98.1% | 97.7 | 84.5 | 81.1 | 93.8 | 93.1 | 96 | 95.4
24 | Cc1cccc([C@H](C)c2c[nH]cn2)c1C [Dexmedetomidine] | 97.4% and 102% | 98.5 | 95.6 | 101 | 105 | 102 | 114 | 95.9
25 | Nc1nc(N)nc(N)n1 [Melamine] | 93% and 95.7% | 90 | 94.3 | 99 | 90.1 | 94.4 | 95.2 | 97.8
26 | c1cc2c(cc1[C@H]1OC[C@H]3[C@@H]1CO[C@@H]3c1ccc3c(c1)OCO3)OCO2 [Sesamin (Fagarol)] | 92.3% and 97.8% | 97.3 | 94.2 | 111 | 98.8 | 105 | 100 | 102
27 | COc1ccc2c(c1)[nH]c1c(C)nccc12 [Harmine hydrochloride] | 88.3% and 94.7% | 92.7 | 79.5 | 87.7 | 54.3 | 66.8 | 38.1 | 49.9
28 | COc1cc(-n2c(=S)[nH]c3ccccc3c2=O)c(Cl)cc1Cl [Mdivi-1] | 91.9% and 96.6% | 94.2 | 90.7 | 95.2 | 91 | 102 | 109 | 116
29 | Nc1ncnc2c1ccn2[C@@H]1O[C@H](CO)[C@@H](O)[C@H]1O [Tubercidin] | 4.16% and 3.19% | 3.9 | 1.78 | 1.63 | 0.87 | 1.22 | 0.61 | 0.99
30 | NCCc1ccccc1 [2-Phenylethylamine hydrochloride] | 105% and 104% | 104 | 103 | 105 | 104 | 106 | 112 | 117
31 | CCN(C)C(=O)Oc1cccc([C@H](C)N(C)C)c1 [Rivastigmine tartrate (Exelon)] | 103% and 106% | 101 | 101 | 105 | 99.5 | 108 | 104 | 113
32 | N#C[C@H](O[C@@H]1O[C@H](CO[C@@H]2O[C@H](CO)[C@@H](O)[C@H](O)[C@H]2O)[C@@H](O)[C@H](O)[C@H]1O)c1ccccc1 [Amygdalin] | 104% and 107% | 102 | 104 | 107 | 106 | 108 | 107 | 95.3
33 | CN1[C@@H]2C[C@@H](OC(=O)[C@H](CO)c3ccccc3)C[C@H]1[C@@H]1O[C@@H]12 [Scopolamine hydrobromide] | 97.1% and 95.9% | 99.9 | 101 | 109 | 104 | 100 | 102 | 104
34 | C[C@]12CCC(=O)C(O)=C1CC[C@@H]1[C@@H]2CC[C@]2(C)C(=O)CC[C@@H]12 [Formestane] | 96.6% and 94.4% | 102 | 93.2 | 107 | 107 | 103 | 104 | 112
35 | O=c1[nH]c2ccc(Cl)cc2c(N[C@@H]2CN3CCC2CC3)c1-c1nc2ccccc2[nH]1 | 2.58% and 2.45% | 0.48 | 0.55 | 0.36 | 0.07 | -0.01 | 0.04 | 0.75
